# Assay results from PubChem BioAssay (NCATS).
# Records with an inconclusive call do not appear. Active and inactive are the calls of the source. Unless noted, the call rests on the fitted dose curve; in most records, active means well fitted curve in the direction sought with a large enough effect; inconclusive means small, poorly fitted or top-dose-only effect, or another doubt; inactive means no such curve, though single readings can be large; an effect the other way counts as inactive or inconclusive.
# Legend:
# [1] = qHTS drug screen for cell cycle checkpoint inhibitors in PARPi-resistant BRCA-mutant ovarian cancer cell lines. (AID 1963452; calls by dose curve; further: potency means the concentration at half of the fitted maximal effect); conditions: PEO1/OlaR viability, CellTiter-Glo luminescence, 96 h; for Z-AUC: stronger effect = lower value
# How it was run: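 PEO1, PEO4 and PEO1/OlaR ovarian cancer cells, 600 per well, exposed 96 h at 37C to a dilution series. Viability read by CellTiter-Glo luminescence, normalized to DMSO and empty wells; activity summarized as Z-AUC.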
# [2] = Quantitative High-Throughput drug screen in 47 multiple myeloma cell lines against the NCATS MIPE library collection: KMS28BM_JCRB cell viability assay (AID 1919874); conditions: CellTiter-Glo ATP, 48 h; series mostly up to 45.8 µM; further: nearly all actives have a fitted effect of over 35% in size
# How it was run: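 500 cells/well per myeloma line exposed to pinned MIPE 4.0 compounds for 48 h at 37 °C, 5% CO2. Viability read as ATP by CellTiter-Glo luminescence, normalised to DMSO-only (100%) and media-only (0%) wells.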
# [3] = qHTS for identification of novel therapeutic agents for treatment of microphthalmiaassociated transcription factor (MiT) renal cell carcinoma (RCC) (AID 1963991); conditions: CellTiter-Glo, 48 h, stronger effect = lower value
# How it was run: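 Curves over 11 concentrations were fitted to CellTiter-Glo luminescence, scaled between empty wells (0%) and DMSO (100%) viability. Cells were UOK109, UOK124 and UOK145 TFE3-fusion RCC lines at 500/well, exposed 48 hours at 37 C.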
# [4] = qHTS profiling for inhibitors of Plasmodium falciparum proliferation (AID 504749);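 further: 0% = DMSO vehicle and full inhibition = artemisinin control; nearly all actives have a fitted effect of over 60% in size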; conditions: P. falciparum in erythrocytes, SYBR Green DNA, 72 h, at 28.7 µM (top of the series)
# How it was run: (§1)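 P. falciparum-infected erythrocytes (0.3% parasitemia, 2.5% hematocrit) incubated with compound 72 h at 37 C, 5% CO2. Parasite DNA detected by SYBR Green after lysis, overnight at room temperature; normalised to 0.29 uM artemisinin and DMSO.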
# [5] = system: 3D7; experiment: as above; conditions: P. falciparum in erythrocytes, SYBR Green DNA, 72 h; series mostly up to 28.7 µM
# How it was run: as §1
# [6] = system: 7G8; experiment: as above; conditions: P. falciparum in erythrocytes, SYBR Green DNA, 72 h; series mostly up to 28.7 µM
# How it was run: as §1
# [7] = system: AA1029; experiment: as above; conditions: P. falciparum in erythrocytes, SYBR Green DNA, 72 h; series mostly up to 28.7 µM
# How it was run: as §1
# [8] = system: AS120; experiment: as above; conditions: P. falciparum in erythrocytes, SYBR Green DNA, 72 h; series mostly up to 28.7 µM
# How it was run: as §1
# [9] = system: ATS189; experiment: as above; conditions: P. falciparum in erythrocytes, SYBR Green DNA, 72 h; series mostly up to 28.7 µM
# How it was run: as §1
# [10] = system: ATS95; experiment: as above; conditions: P. falciparum in erythrocytes, SYBR Green DNA, 72 h; series mostly up to 28.7 µM
# How it was run: as §1
# [11] = system: C2A; experiment: as above; conditions: P. falciparum in erythrocytes, SYBR Green DNA, 72 h; series mostly up to 28.7 µM
# How it was run: as §1
# [12] = system: CP185; experiment: as above; conditions: P. falciparum in erythrocytes, SYBR Green DNA, 72 h; series mostly up to 28.7 µM
# How it was run: as §1
# [13] = system: CP191; experiment: as above; conditions: P. falciparum in erythrocytes, SYBR Green DNA, 72 h; series mostly up to 28.7 µM
# How it was run: as §1
# [14] = system: CP192; experiment: as above; conditions: P. falciparum in erythrocytes, SYBR Green DNA, 72 h; series mostly up to 28.7 µM
# How it was run: as §1
# [15] = molecular target: Cytochrome P450 3A4 (Homo sapiens) (UniProt P08684); experiment: qHTS for inhibitors of CYP3A4 against the NCATS DSHEA and TCM libraries (AID 1919971); conditions: recombinant CYP3A4 enzyme activity, luminescence qHTS; series mostly up to 34.1 µM;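 further: on the % scale 0 is the no-effect control and ±100 the full control effect; inhibition lowers luminescence from luciferin made by CYP3A4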
# How it was run: (§2)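 Read-out is luminescence after P450-Glo detection (30 min, RT). Before that: 15 min compound–enzyme preincubation, then 30-45 min reaction with 1x NADPH regeneration solution, substrate concentration isoform-specific.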
# [16] = molecular target: Cytochrome P450 2D6 (Homo sapiens) (UniProt P10635); experiment: qHTS for inhibitors of CYP2D6 against the NCATS DSHEA and TCM libraries (AID 1919972); conditions: CYP2D6 enzymatic inhibition, luminescence qHTS; series mostly up to 34.1 µM; further: on the % scale 0 is the no-effect control and ±100 the full control effect
# How it was run: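 Luminescent P450-Glo read-out of CYP2D6 turnover of a luciferin substrate after NADPH-driven reaction of 30-45 min at room temperature. Compounds were first preincubated 15 min with enzyme at titrated concentrations; quinidine was the intraplate control.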
# [17] = molecular target: Cytochrome P450 2C9 (Homo sapiens) (UniProt P11712); experiment: qHTS for inhibitors of CYP2C9 against the NCATS DSHEA and TCM libraries (AID 1919973); conditions: recombinant CYP2C9 enzyme activity, luminescence; series mostly up to 34.1 µM;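 further: luminogenic pro-luciferin CYP2C9 substrate turned into luciferin with NADPH regeneration; on the % scale 0 is the no-effect control and ±100 the full control effect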
# How it was run: as §2
# [18] = molecular target: Cytochrome P450 2C19 (Homo sapiens) (UniProt P33261); experiment: qHTS for inhibitors of CYP2C19 against the NCATS DSHEA and TCM libraries (AID 1919974); conditions: CYP2C19 enzyme inhibition, luminescence qHTS; series mostly up to 34.1 µM;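 further: luminescence from luciferin released by CYP2C19 oxidation of a pro-luciferin substrate; on the % scale 0 is the no-effect control and ±100 the full control effect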
# How it was run: as §2
# [19] = molecular target: Cytochrome P450 1A2 (Homo sapiens) (UniProt P05177); experiment: qHTS for inhibitors of CYPIA2 against the NCATS DSHEA and TCM libraries (AID 1919976); conditions: recombinant CYP1A2 enzyme activity, luminescence; series mostly up to 37 µM;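 further: light from luciferin formed by CYP1A2 from a pro-luciferin substrate; on the % scale 0 is the no-effect control and ±100 the full control effect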
# How it was run: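 CYP1A2 + luciferin substrate, 100 mM KPO4-type buffer; cmpd 15 min RT; 1x NADPH regen, 30-45 min RT dark; detection reagent 30 min RT; luminescence. Minus-enzyme wells as background; furafylline intraplate control.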
# [20] = KB-8-5-11 P-gp reporter qHTS against the NCATS DSHEA and TCM libraries (AID 1919977); conditions: KB-8-5-11 cells; series mostly up to 26.1 µM; further: 0% is about no effect
# How it was run: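 CellTiter-Glo luminescence measured viability after ~72 h exposure (37C, 5% CO2) of KB-8-5-11 cervical adenocarcinoma cells overexpressing P-gp. Colchicine was omitted during assay. Substances were tested as titrations.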
# [21] = measured here: PEO1 parental Z-AUC
# [22] = TFE3-RCC UOK109 viability, measured here: UOK109 Z-AUC
# [23] = TFE3-RCC viability, measured here: UOK124 Z-AUC
# [24] = TFE3-RCC viability, measured here: UOK145 Z-AUC
# Sequence of Cytochrome P450 3A4 (Homo sapiens) (P08684 whole entry, looked up, canonical isoform): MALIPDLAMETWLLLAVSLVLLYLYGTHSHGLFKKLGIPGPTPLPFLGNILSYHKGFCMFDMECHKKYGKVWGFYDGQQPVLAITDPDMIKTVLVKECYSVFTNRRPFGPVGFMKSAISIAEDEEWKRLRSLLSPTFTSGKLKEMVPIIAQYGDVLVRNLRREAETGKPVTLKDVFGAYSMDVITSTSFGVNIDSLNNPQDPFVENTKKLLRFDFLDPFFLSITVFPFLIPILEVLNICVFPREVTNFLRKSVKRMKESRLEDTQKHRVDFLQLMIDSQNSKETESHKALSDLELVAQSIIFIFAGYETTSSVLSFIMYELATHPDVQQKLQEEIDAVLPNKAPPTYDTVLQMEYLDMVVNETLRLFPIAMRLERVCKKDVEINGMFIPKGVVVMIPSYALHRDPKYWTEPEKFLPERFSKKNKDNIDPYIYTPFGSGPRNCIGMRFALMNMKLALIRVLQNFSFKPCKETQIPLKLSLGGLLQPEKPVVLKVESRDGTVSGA
# Sequence of Cytochrome P450 2C19 (Homo sapiens) (P33261 whole entry, looked up): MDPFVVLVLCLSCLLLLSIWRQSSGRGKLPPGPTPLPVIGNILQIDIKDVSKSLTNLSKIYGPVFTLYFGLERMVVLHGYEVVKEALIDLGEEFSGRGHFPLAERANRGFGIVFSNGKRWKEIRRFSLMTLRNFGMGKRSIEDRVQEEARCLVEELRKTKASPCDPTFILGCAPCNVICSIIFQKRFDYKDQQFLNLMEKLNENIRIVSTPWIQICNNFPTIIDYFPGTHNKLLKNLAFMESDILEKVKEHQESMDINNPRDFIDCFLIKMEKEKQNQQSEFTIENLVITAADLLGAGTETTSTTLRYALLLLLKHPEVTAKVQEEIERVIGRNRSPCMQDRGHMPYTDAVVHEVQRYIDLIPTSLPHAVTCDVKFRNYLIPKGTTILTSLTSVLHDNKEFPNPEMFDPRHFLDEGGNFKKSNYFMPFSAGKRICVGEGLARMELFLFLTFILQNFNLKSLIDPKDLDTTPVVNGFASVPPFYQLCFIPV
# Sequence of Cytochrome P450 2C9 (Homo sapiens) (P11712 whole entry, looked up): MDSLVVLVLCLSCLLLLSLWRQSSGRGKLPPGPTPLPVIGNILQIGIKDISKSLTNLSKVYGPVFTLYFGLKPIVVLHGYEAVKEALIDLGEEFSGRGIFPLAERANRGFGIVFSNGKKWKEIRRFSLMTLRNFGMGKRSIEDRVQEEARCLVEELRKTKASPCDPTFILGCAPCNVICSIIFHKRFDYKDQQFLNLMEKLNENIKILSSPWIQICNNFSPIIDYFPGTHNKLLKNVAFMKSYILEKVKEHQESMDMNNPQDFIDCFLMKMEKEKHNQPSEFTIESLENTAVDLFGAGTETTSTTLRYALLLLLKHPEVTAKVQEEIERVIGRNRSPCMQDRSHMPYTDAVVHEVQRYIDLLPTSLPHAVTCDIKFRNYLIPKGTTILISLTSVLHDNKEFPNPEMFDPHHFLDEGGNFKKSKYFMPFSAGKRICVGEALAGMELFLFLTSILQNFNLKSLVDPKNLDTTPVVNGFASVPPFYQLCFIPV
# Sequence of Cytochrome P450 2D6 (Homo sapiens) (P10635 whole entry, looked up): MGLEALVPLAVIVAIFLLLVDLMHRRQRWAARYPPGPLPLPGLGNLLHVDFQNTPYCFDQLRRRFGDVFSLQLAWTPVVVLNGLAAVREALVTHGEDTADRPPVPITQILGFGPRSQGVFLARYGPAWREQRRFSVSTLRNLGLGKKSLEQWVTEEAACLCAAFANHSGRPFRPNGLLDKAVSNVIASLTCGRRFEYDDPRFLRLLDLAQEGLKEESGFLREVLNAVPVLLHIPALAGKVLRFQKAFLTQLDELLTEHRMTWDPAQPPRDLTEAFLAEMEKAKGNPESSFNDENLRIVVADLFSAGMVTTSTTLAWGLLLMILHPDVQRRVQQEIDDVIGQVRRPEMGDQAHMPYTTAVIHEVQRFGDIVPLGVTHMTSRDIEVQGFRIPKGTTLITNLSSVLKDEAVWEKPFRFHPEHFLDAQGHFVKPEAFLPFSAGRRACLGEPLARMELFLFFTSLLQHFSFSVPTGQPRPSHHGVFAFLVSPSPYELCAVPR
# Sequence of Cytochrome P450 1A2 (Homo sapiens) (P05177 whole entry, looked up): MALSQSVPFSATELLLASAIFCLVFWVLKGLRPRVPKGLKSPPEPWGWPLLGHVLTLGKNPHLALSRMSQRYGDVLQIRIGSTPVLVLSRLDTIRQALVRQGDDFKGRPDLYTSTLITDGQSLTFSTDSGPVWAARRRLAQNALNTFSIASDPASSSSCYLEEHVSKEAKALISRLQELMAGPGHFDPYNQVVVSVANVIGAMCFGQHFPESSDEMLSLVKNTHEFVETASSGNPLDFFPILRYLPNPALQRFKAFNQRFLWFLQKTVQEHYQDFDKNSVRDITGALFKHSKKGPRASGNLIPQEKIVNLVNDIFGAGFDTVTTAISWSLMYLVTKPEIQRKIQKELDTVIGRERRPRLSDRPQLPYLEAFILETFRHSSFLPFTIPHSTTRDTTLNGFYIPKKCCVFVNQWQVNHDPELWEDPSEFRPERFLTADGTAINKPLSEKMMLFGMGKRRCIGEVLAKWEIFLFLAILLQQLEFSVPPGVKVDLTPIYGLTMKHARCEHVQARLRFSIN
smiles,measurement,setting,value
COc1cccc2c1C(=O)c1c(O)c3c(c(O)c1C2=O)C[C@@](O)(C(=O)CO)CC3OC1CC(N2CCOC(OC)C2)C(O)C(C)O1 (some centres undefined),Potency,[1],7.8 nM (active)
same,Z-AUC,[1]; [21],-3.26
same,Z-AUC,[1]; measured here: PEO4 Z-AUC,-2.98
COc1cc(OC)c(OC)cc1C=O,outcome,[2],inactive
same,z-score,[3]; [22],0.0222
same,z-score,[3]; [23],0.514
same,z-score,[3]; [24],0.092
CN1C(=O)CCS(=O)(=O)C1c1ccc(Cl)cc1 (centres undefined),outcome,[2],inactive
same,Z-AUC,[1],1.64 (inactive)
same,Z-AUC,[1]; [21],1.76
same,Z-AUC,[1]; measured here: PEO4 Z-AUC,1.36
same,z-score,[3]; [22],0.949
same,z-score,[3]; [23],0.189
same,z-score,[3]; [24],0.774
same,"activity, negative = inhibition",[4]; parasite line A,-12.8% (inactive)
same,"activity, negative = inhibition",[4]; parasite line B,-22.5% (inactive)
same,Potency,[5],inactive
same,Potency,[6],inactive
same,Potency,[7],inactive
same,Potency,[8],inactive
same,Potency,[9],inactive
same,Potency,[10],inactive
same,Potency,[11],inactive
same,Potency,[12],inactive
same,Potency,[13],inactive
same,Potency,[14],inactive
CCC1(c2ccc(N)cc2)CCC(=O)NC1=O (centres undefined),outcome,[2],inactive
same,Z-AUC,[1],1.39 (inactive)
same,Z-AUC,[1]; [21],0.942
same,Z-AUC,[1]; measured here: PEO4 Z-AUC,1.02
C[C@]12CC[C@H]3[C@@H](CC[C@@]45O[C@H]4C(O)=C(C#N)C[C@]35C)[C@H]1CC[C@H]2O,outcome,[2],inactive
C[C@]12Cc3cn[nH]c3C[C@@H]1CC[C@@H]1[C@@H]2CC[C@@]2(C)[C@H]1CC[C@]2(C)O,Z-AUC,[1],1.25 (inactive)
same,Z-AUC,[1]; [21],0.915
same,Z-AUC,[1]; measured here: PEO4 Z-AUC,1.64
CCCCCCCCCCCCCCCCCC(=O)O,outcome,[15],inactive
same,outcome,[16],inactive
same,outcome,[17],inactive
same,outcome,[18],inactive
same,outcome,[19],inactive
same,outcome,[20],inactive
CC(C)C[C@H](CN)CC(=O)O,outcome,[2],inactive
same,Z-AUC,[1],1.17 (inactive)
same,Z-AUC,[1]; [21],0.458
same,Z-AUC,[1]; measured here: PEO4 Z-AUC,0.548
same,z-score,[3]; [22],-0.701
same,z-score,[3]; [23],0.851
same,z-score,[3]; [24],0.709
O=C(O)c1cccnc1,outcome,[20],inactive
O=P1(N(CCCl)CCCl)NCCCO1 (centres undefined),Z-AUC,[1],1.32 (inactive)
same,Z-AUC,[1]; [21],1.49
same,Z-AUC,[1]; measured here: PEO4 Z-AUC,1.45
same,z-score,[3]; [22],0.655
same,z-score,[3]; [23],0.953
same,z-score,[3]; [24],1.4
same,"activity, negative = inhibition",[4]; parasite line A,11.3% (inactive)
same,"activity, negative = inhibition",[4]; parasite line B,6.9% (inactive)
same,Potency,[5],inactive
same,Potency,[6],inactive
same,Potency,[7],inactive
same,Potency,[8],inactive
same,Potency,[9],inactive
same,Potency,[10],inactive
same,Potency,[11],inactive
same,Potency,[12],inactive
same,Potency,[13],inactive
same,Potency,[14],inactive
O=C(O)c1cc(O)c(O)c(O)c1,outcome,[20],inactive
Cc1ccc(C(C)C)c(O)c1,outcome,[20],inactive
NNC(=O)c1ccncc1,outcome,[20],inactive
CC(C)=CCC[C@@](C)(O)[C@H]1CC=C(C)CC1,outcome,[20],inactive
CC(NC(C)(C)C)C(=O)c1cccc(Cl)c1 (centres undefined),outcome,[2],inactive
same,Z-AUC,[1],-0.176 (inactive)
same,Z-AUC,[1]; [21],0.0369
same,Z-AUC,[1]; measured here: PEO4 Z-AUC,1.02
same,z-score,[3]; [22],0.679
same,z-score,[3]; [23],0.615
same,z-score,[3]; [24],0.622
O=C(O)CCCC[C@@H]1SC[C@@H]2NC(=O)N[C@@H]21,outcome,[20],inactive
C[C@]12CC[C@@H]3c4ccc(OC(=O)N(CCCl)CCCl)cc4CC[C@H]3[C@@H]1CC[C@@H]2OP(=O)(O)O,outcome,[2],inactive
same,Z-AUC,[1],0.291 (inactive)
same,Z-AUC,[1]; [21],1.75
same,Z-AUC,[1]; measured here: PEO4 Z-AUC,1.95
CC12CCC(CC1)C(C)(C)O2,outcome,[20],inactive
NC(=O)NC1NC(=O)NC1=O (centres undefined),outcome,[20],inactive
